The nature of assay [1]: growth inhibition, single agents and combos, LFS_MB_1R, cell-based, cisplatin or BGB combos, synergistic combos for chromothripsis tumors (AID 1671452).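 Further: cells exposed for 96 hours before readout.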 Particulars: LFS_MB_1R medulloblastoma cells, stronger effect = higher value.
Assay [2] is described as follows: growth inhibition, single agents and combos, CRL2098, cell-based, BGB or cisplatin IC20 combos, synergistic combos for chromothripsis tumors (AID 1671454).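 Further: cells exposed for 96 h before readout; 0% = vehicle DMSO and 100% = killing by high DMSO.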 Particulars: CRL2098 osteosarcoma cells, drug combinations, stronger effect = higher value.
Assay [3] in a line: growth inhibition, single agents and combos, HD-MB03, cell-based, BGB or cisplatin IC20 combos, synergistic combos for chromothripsis tumors (AID 1671455; in the data active means inhibition above about 83%;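 further: 0% = vehicle DMSO and 100% = high DMSO as cytotoxic control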). To be noted: HD-MB03 medulloblastoma cells, stronger effect = higher value.
Assay [4] in a line: growth inhibition, single agents and combos, UWB1.289, cell-based, BGB or cisplatin combos, synergistic combos for chromothripsis tumors (AID 1671456).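 Further: cells exposed to compound for four days; 0% = vehicle DMSO and 100% = killing by high DMSO.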 To be noted: UWB1.289 ovarian carcinoma cells, stronger effect = higher value.
The nature of assay [5]: growth inhibition, single agents and combos, LFS_MB_2R, cell-based, cisplatin combos, synergistic combos for chromothripsis tumors (AID 1671457).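 Further: cells exposed to compound for four days before readout.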 Particulars: LFS_MB_2R medulloblastoma cells, stronger effect = higher value.
Assay [6] can be described thus: growth inhibition, MDA-MB-436, cell-based, BGB or cisplatin combos, synergistic combos for chromothripsis tumors (AID 1671458; call rule not given here;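 further: cells exposed for 96 hours; 0% = vehicle DMSO and 100% = killing by high DMSO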). Particulars: MDA-MB-436 breast carcinoma growth inhibition, drug combinations, stronger effect = higher value.
Assay [7] can be described thus: UWB1.289_BRCA1 ovarian cancer growth, cell-based, BGB or cisplatin combinations (AID 1671459). To be noted: UWB1.289 BRCA1 ovarian carcinoma, drug combinations, stronger effect = higher value.
The nature of assay [8]: drug combination toxicity in non-malignant astrocytes – cell-based, BGB or cisplatin IC20 combos, cytotoxicity control for chromothriptic childhood tumor combination screen (AID 1671460).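 Further: cells exposed to compounds for 96 hours before viability readout; 0% = vehicle and 100% = killing control.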 Particulars: Human astrocytes, viability inhibition, drug combinations, at 0.5 µM, stronger effect = higher value.
The nature of assay [9]: BT084 cell growth, single and combined drugs, ICGC_MB145, cisplatin and BGB IC40 combos (AID 1671461).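 Further: cells exposed to drugs for 96 hours; 0% = vehicle DMSO and 100% = high DMSO full killing control.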 Particulars: BT084 medulloblastoma cells, drug combinations, stronger effect = higher value.
Assay [10] can be described thus: RCMB18 cell growth, single agent and combined, cisplatin and BGB IC40 combos (AID 1671462).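 Further: cells exposed to compound for four days.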 Particulars: RCMB18 medulloblastoma cells, stronger effect = higher value.
The nature of assay [11]: CRL1545 cell growth, single agent and combined, cisplatin and BGB IC20 combos (AID 1671464).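 Further: cells exposed to compound for 96 hours before readout; 0% = vehicle DMSO and 100% = high DMSO killing control.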 To be noted: CRL1545 osteosarcoma cells, stronger effect = higher value.
Assay [12] deals with ATP-dependent translocase ABCB1 (Homo sapiens) (UniProt P08183). Briefly: P-glycoprotein substrate transport blockade – cell-based (AID 377; in the data active means fluorescence slope change above about 50%). Particulars: MDR1-expressing cells, fluorescent substrate accumulation slope; stronger effect = higher value; concentration not given here.
ATP-dependent translocase ABCB1 (Homo sapiens), sequence (P08183 whole entry, looked up): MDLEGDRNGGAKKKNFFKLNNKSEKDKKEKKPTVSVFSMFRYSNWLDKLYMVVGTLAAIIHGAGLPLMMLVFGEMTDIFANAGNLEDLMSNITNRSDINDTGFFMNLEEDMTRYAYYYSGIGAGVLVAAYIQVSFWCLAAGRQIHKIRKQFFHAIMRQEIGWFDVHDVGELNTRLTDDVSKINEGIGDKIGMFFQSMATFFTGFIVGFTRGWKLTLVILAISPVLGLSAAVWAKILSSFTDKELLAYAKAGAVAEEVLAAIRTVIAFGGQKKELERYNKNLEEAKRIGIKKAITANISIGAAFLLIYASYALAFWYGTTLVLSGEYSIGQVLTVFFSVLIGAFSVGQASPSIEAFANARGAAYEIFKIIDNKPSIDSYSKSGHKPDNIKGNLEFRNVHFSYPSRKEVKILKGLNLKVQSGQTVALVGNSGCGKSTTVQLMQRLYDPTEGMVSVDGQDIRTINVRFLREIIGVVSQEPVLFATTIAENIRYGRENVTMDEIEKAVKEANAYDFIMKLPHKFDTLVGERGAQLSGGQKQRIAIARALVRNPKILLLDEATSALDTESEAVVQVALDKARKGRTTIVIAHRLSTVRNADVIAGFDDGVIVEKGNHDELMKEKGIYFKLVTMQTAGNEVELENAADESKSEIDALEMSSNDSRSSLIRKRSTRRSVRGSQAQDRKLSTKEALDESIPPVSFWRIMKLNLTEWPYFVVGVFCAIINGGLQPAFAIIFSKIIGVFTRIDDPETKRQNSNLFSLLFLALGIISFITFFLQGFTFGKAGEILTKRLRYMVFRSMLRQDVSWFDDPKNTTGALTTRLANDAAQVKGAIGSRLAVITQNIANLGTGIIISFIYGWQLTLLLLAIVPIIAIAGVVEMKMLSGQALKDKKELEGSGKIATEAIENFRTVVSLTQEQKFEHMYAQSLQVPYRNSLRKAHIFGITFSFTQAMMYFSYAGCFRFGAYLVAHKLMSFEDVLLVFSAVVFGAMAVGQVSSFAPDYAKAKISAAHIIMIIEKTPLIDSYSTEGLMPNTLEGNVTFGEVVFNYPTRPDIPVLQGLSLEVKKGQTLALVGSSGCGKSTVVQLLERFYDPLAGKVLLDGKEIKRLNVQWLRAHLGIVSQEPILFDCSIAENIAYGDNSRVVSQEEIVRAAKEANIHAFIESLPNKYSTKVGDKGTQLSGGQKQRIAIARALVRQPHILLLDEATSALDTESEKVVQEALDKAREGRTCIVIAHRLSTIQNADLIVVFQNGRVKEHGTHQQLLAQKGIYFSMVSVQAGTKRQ
Assay [13] can be described thus: rescue of PC12 cells from polyQ htt toxicity – LDH release (AID 1610). To be noted: PC12 mutant huntingtin toxicity, final LDH at 4 uM, stronger effect = lower value.
The test system of assay [14] is Hepatitis C virus NS3 helicase. As to the kind of experiment: blockers of NS3h binding to ssDNA – biochemical, fluorescence polarization, LOPAC1280 library, primary screen (AID 687035; in the data active means inhibition above about 37%). Particulars: Purified HCV NS3 helicase, Cy5-dT15 ssDNA binding fluorescence polarization; stronger effect = higher value; concentration not given here. Background: Polarisation of emitted light reports the rotation of a fluorescent probe.

A short description of assay [15]: compounds altering Cy5-DNA-NS3h complex signal – biochemical, LOPAC1280, artefact control for HCV NS3 helicase inhibitor project (AID 687037; call rule not given here). Particulars: Cy5-DNA-NS3h complex fluorescence interference counterscreen. For orientation: Counterscreens check selectivity or assay interference.
The nature of assay [16]: glutamate excitotoxicity neuroprotectants – cell-based, TUNEL DNA degradation staining, MNGlu (AID 1594; call rule not given here). To be noted: motor neurons, glutamate-induced death, at 1 µM, stronger effect = higher value.
Assay [17] can be described thus: blockers of biotin-polyQ monomer incorporation into aggregates – biochemical, solid-phase synthetic aggregates, QA3 (AID 1585; call rule not given here). To be noted: polyQ aggregate elongation; EC50: measured here: elongation inhibition potency; inhibition: at 100 µM, stronger effect = higher value.
Where [18] appears, read: measured here: combination with cisplatin, at 0.5 µM.
The mark [19] stands for this setting: measured here: combination with cisplatin, at 5 µM.

Records with an inconclusive call do not appear. The source made the active and inactive calls. Unless noted, no stated cut-off is given here; in the data, active means inhibition above about 80%; inactive means the rest.

In the case of `O=C(Nc1ccccc1)c1ccccc1O`, the inhibition in assay [1] (at 0.5 µM) was -12.4% (inactive); in assay [1] (measured here: combination with BGB IC40, at 0.05 µM), -23.1%; in assay [1] (setting [18]), -15.5%; in assay [1] (setting [19]) it was 13.9%; in [2] (at 0.5 µM), -8.88% (inactive); in [2] (measured here: combination with BGB at IC20, at 0.5 µM) it was -7.52%. The inhibition in assay [2] (measured here: combination with cisplatin at IC20, at 0.5 µM) is 4.38%; in [3] (at 0.5 µM), -0.28% (inactive); in [3] (measured here: combo with BGB at IC20, at 0.5 µM) it was 1.59%; in assay [3] (measured here: combo with cisplatin at IC20, at 0.5 µM), -2.6%; in assay [4] (at 0.5 µM), 10.7% (inactive); in assay [4] (measured here: inhibition with BGB combination, at 0.05 µM), 0.707%. Besides, the inhibition in assay [4] (measured here: inhibition with cisplatin combination, at 0.05 µM) was -5.75%; in assay [5] (at 0.5 µM), 6.25% (inactive); in assay [5] (setting [18]) it was 7.79%; in assay [5] (setting [19]) it was 26.7%; in assay [6] (at 0.5 µM) it was -7.25% (inactive); in [6] (measured here: BGB combination, at 0.5 µM) it was -6.93%. Moreover, the inhibition was 9.41% in assay [6] (measured here: BGB combination, at 5 µM); -18% in [6] (measured here: cisplatin combination, at 0.5 µM); 28.1% in [6] (measured here: cisplatin combination, at 5 µM); 20.8% in assay [7] (BGB combination, concentration series, at 5 µM); 4.85% (inactive) in assay [7] (at 0.5 µM); 20.1% in assay [7] (cisplatin combination, concentration series, at 5 µM). Further, the inhibition is 6.87% (inactive) in assay [8]; 7.24% in [8] (measured here: combo with BGB IC20); 10.9% in assay [8] (measured here: combo with cisplatin IC20); 1.08% (inactive) in [9] (at 0.5 µM); 7.73% in assay [9] (cisplatin combination, at 0.5 µM); -4.41% in assay [9] (cisplatin combination, at 5 µM). The inhibition is 23% in assay [9] (measured here: BGB IC40 combination 0.05 uM, at 0.05 µM); 16.7% in assay [9] (single agent, at 5 µM); 11.8% (inactive) in assay [10] (at 0.5 µM); 41.7% in assay [10] (cisplatin combo, at 5 µM); -1.52% in assay [10] (measured here: BGB IC40 combination, at 0.05 µM); 26.1% in [10] (setting [18]). The inhibition is 5.55% in assay [10] (single agent, at 5 µM); -2.83% (inactive) in assay [11] (at 0.5 µM); 17.8% in [11] (measured here: with BGB IC20 combination, at 0.5 µM); -13.1% in assay [11] (measured here: with cisplatin IC20 combination, at 0.5 µM); 12.8% in [11] (single agent, at 0.05 µM); 42.5% in [11] (single agent, at 5 µM).

As for `CCC[C@@H]1C[C@@H](C(=O)N[C@@H](C2O[C@H](SC)[C@H](O)[C@@H](O)[C@H]2O)[C@H](C)Cl)N(C)C1` (stereo not given in full), the fluorescence slope change in [12] was 138% (active).

For the compound `O=C(O)Cc1cc(I)c(Oc2ccc(O)c(I)c2)c(I)c1`, in assay [12], the fluorescence slope change is 75.2% (active).

For the compound `CC(C)CC1C(=O)N2CCC[C@H]2C2(O)O[C@](NC(=O)C3C=C4c5cccc6[nH]c(Br)c(c56)C[C@H]4N(C)C3)(C(C)C)C(=O)N12` (stereo not given in full), in assay [13], the normalised LDH release is 0.995.

Compound `CO/N=C(/C(=O)N[C@@H]1C(=O)N2C(C(=O)O)=C(COC(C)=O)CS[C@H]12)c1csc(N)n1` gave a normalised LDH release in [13] of 0.958. In addition, the inhibition in assay [14] was 6% (inactive). In addition, the fluorescence ratio (interference) in assay [15] is 1 (inactive).

With `COc1ccc(C[C@H](N)C(=O)N[C@@H]2[C@@H](CO)OC(n3cnc4c(N(C)C)ncnc43)[C@@H]2O)cc1` (stereo not given in full), in [13], the normalised LDH release turned out to be 1.

Consider `CC(C)[C@@H]1CC[C@@H](C)C[C@H]1O`, for which the protection in [16] is 54% (active).

Turning to `CC1(C)O[C@@H]2CC3C4C[C@H](F)C5=CC(=O)C=CC5(C)C4C(O)CC3(C)[C@]2(C(=O)CO)O1` (stereo not given in full), the normalised LDH release in assay [13] was determined as 0.689.

Turning to `CN[C@@H]1[C@H](OC2[C@H](O[C@H]3[C@H](O)[C@@H](O)[C@H](N=C(N)N)[C@@H](O)[C@@H]3N=C(N)N)O[C@@H](C)[C@]2(O)C=O)O[C@@H](CO)[C@H](O)[C@H]1O` (stereo not given in full), the normalised LDH release in [13] amounted to 0.965.

For `C#C[C@]1(O)CCC2C3CCc4cc(O)ccc4C3CC[C@@]21C` (stereo not given in full), in assay [17], the concentration for a half-maximal effect (EC50) is 129 µM and the inhibition is 58.5% (active).

As for `C[C@]12C=CC(=O)C=C1CCC1C2[C@@H](O)C[C@@]2(C)C1CC[C@]2(O)C(=O)CO` (stereo not given in full), in assay [16], the protection was 55% (active).

For orientation: inhibition means the change of the read-out against control, counted positive when it falls. By EC50 is commonly meant the concentration that produces a half-maximal response.
